Only some compounds are listed: those with a hit (about 5.3% of all), similar ones and a draw of the others.
Vaccinia Venus – qHTS for Stage-Specific Inhibitors of Vaccinia Orthopoxvirus: Venus Reporter Primary qHTS; Potency, µM (doses to about 36.5 µM), actives largely listed as inhibitors; 0.46% of 330,000 active; Vaccinia virus Venus reporter expression, fluorescence; AID 720580, 2013; calls by dose curve; tested in A549 cells; further: nearly all actives have a fitted effect of over 30% in size
FMDV antiviral – High Throughput Screening for Foot and Mouth Disease Virus Antivirals | 1.2% of 410,000 active | Potency, µM (titrated, usually from 57.9 µM), actives largely listed as inhibitors | FMDV antiviral cell-based qHTS | AID 1159524, 2015; calls by dose curve; tested in HEK293T cells; further: read-out not given here; nearly all actives have a fitted effect of over 45% in size
VACV mCherry inh – qHTS for Stage-Specific Inhibitors of Vaccinia Orthopoxvirus: mCherry Reporter Primary qHTS; Vaccinia virus mCherry reporter infection, fluorescence; 0.63% of 310,000 active; Potency, µM (top dose mostly 36.5 µM), hits mostly inhibitors; calls by dose curve; tested in A549 cells; further: nearly all actives have a fitted effect of over 35% in size
HCV inh – qHTS Assay for Inhibitors of Hepatitis C Virus (HCV); Huh7.5.1 HCVcc-Cre infection, luciferase reporter, 44 h; Potency, µM (series often up to 41.8 µM), actives largely listed as inhibitors; 3.4% of 340,000 active; AID 651820, 2012; active means well fitted inhibition curve with a large enough effect; inconclusive means small, poorly fitted or top-dose-only effect, or another doubt; inactive means no such curve, though single readings can be large or run the other way
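Antiviral activity was scored by luciferase reporter output from cells infected with HCVcc-Cre (~0.5 moi) in presence of compound, 44 h infection period, cells seeded 1,000/well 4 h prior.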
Marburg entry inh – qHTS for inhibitors of binding or entry into cells for Marburg Virus; Marburg virus pseudotyped entry inhibition, cell reporter; Potency, µM (titrated, usually from 37.8 µM), most hits filed as inhibitors; 1.8% of 300,000 active; calls by dose curve; tested in HEK293 cells
Lassa entry inh – qHTS for Inhibitors of binding or entry into cells for Lassa Virus | 1.2% of 300,000 active | Potency, µM (titrated, usually from 37.9 µM), hits mostly inhibitors | Lassa virus pseudotype entry inhibition, cell reporter | AID 540256, 2011; calls by dose curve; tested in HEK293 cells; further: nearly all actives have a fitted effect of over 50% in size
Hits are given with their value; i = inactive; ? = inconclusive; nt = no result given; ! = not confirmed by another sample; [ ] = remark or other dose.

SMILES	Vaccinia Venus	FMDV antiviral	VACV mCherry inh	HCV inh	Marburg entry inh	Lassa entry inh
CC(C)N1C/C(=C/c2cccnc2)C(=O)/C(=C/c2cccnc2)C1	i	8.9µM	i	?	4.5µM	13µM
CN(CC1CCCN(CCc2cccc(C(F)(F)F)c2)C1)C(=O)c1ccco1 (configuration not stated)	nt	i	nt	i	nt	nt
Cc1cc(C)nc(NC(=NCCc2c[nH]c3ccccc23)NC(=O)c2ccco2)n1	?	?	?	?	11µM	?
O=C(Nc1ccn(Cc2ccccc2F)n1)c1ccc(COc2cccc(Br)c2)cc1	?	i	i	?	8.91µM	?
COc1cc([N+](=O)[O-])ccc1NC(=O)NCC1CCN(Cc2ccc(Cl)cc2)CC1	?	i	i	13µM	?	i
COC(=O)Cn1cnc2c(nnn2-c2ccc(F)cc2)c1=O	i	i	i	i	nt	nt
COc1ccc(Nc2cc(C)c3cc(NC(=O)COc4cccc(C)c4)ccc3n2)cc1	?	35µM	?	nt	nt	?
CC(=O)N1CCN(c2ccc(NC(=O)c3ccc4c(c3)OCCO4)cc2)CC1	i	nt	i	i	i	i
O=C(Nc1cccc(Cl)c1)c1ccc(NCCCN2CCOCC2)c([N+](=O)[O-])c1	?	?	i[1.46 µM]	10µM	10µM	?
O=C(Nc1ccc(N2CCN(C(=O)c3ccc(Cl)cc3)CC2)cc1)c1ccc2c(c1)OCCO2	?	11µM	?	7.1µM	?	?
Cc1cc(C)c2nc(N3CCCC(C(=O)NCCCN4CCOCC4)C3)sc2c1 (configuration not stated)	i	i	?	?	?	?
CCCCN(CC)C(=O)CSc1nc2n[nH]c(C)c2c(=N)n1-c1ccc(CC)cc1	i	?	i	nt	nt	i
O=C(CN1C(=O)c2ccccc2S1(=O)=O)c1ccc(F)c(F)c1	i	?	i	i	10µM	?
CSc1ccc(/C=C/C(=O)c2c(O)cc(C)oc2=O)cc1	i	i	i	i	i	i
Cc1cc([N+](=O)[O-])nn1Cc1ccc(C(=O)N/N=C/c2ccc(O)cc2O)cc1	?	i	?	?	7.3µM	3.5µM
O=C(CCn1c(=O)c2ccccc2n(Cc2cccc(F)c2)c1=O)NCc1ccc2c(c1)OCO2	i	i	i	nt	i	i
CCCn1c(C)nc2c(c1=O)c1nc3ccccc3nc1n2CCC1=CCCCC1	nt	?	nt	i	23µM	?
O=C1Nc2ccccc2O/C1=C\c1c(F)cccc1Cl	i	i	i	10µM	nt	nt
COC(=O)C1=C(N)Oc2cc(C)n(CC3CCCO3)c(=O)c2C1c1ccccc1OC (configuration not stated)	i	i	nt	i	i	i
C/C(=N\NC(=S)NCc1ccccc1)c1ccc(Cl)s1	i	i	i	11µM	?	i
NC(=O)c1ccc(-c2nc(-c3ccc4c(c3)OCO4)c(-c3ccccn3)[nH]2)cc1	nt	i	nt	nt	nt	6.28µM
OCCNCc1ccc(OCc2ccc(Cl)cc2Cl)cc1	i	i	i	?	?	i
CN1CCN(CCc2nc3cc(NC(=O)COc4ccccc4)ccc3n2C)CC1	nt	i	nt	i	i	i
O=C(CC1N=C2c3ccccc3N=C(SCC(=O)Nc3cccc(Cl)c3)N2C1=O)NCc1cccs1 (configuration not stated)	i	i	i	nt	?	i
O=C(CN1CCC(C(O)(c2ccccc2)c2ccccc2)CC1)Nc1ccccc1	i	nt	i	?	23µM	?
SMILES	Vaccinia Venus	FMDV antiviral	VACV mCherry inh	HCV inh	Marburg entry inh	Lassa entry inh
Cc1ccccc1-c1cccc(CN2CCc3nnc(C(NS(C)(=O)=O)C(C)C)n3CC2)c1 (configuration not stated)	i	i	i	nt	nt	nt
Cc1cc(Br)c2[nH]cc(CCNC(=O)c3ccco3)c2c1	nt	i	nt	13µM	nt	nt
CC(C)(C)c1ccccc1OCCCCCNCCO	nt	i	nt	7.9µM	?	?
CC(=O)N1CCN(CC(=O)Nc2ccccc2Sc2ccccc2)CC1	i	i	i	i	?	10µM
O=C(Nc1ccc2nc(SCC(=O)N3CCOCC3)sc2c1)c1ccc(Br)cc1	i	?	i	nt	?	i
CN(CCNC(=O)c1ccc(/C=N\O)nc1)Cc1ccccc1	nt	nt	nt	nt	i	nt
CCC(C)NC(=O)CSc1nnc(-c2cc(-c3cccs3)nc3ccccc23)o1 (configuration not stated)	2.8µM	i	nt	i	i	i
Cc1ccc(-c2nnc(N3CCN(c4ccccn4)CC3)c3ccccc23)cc1	18µM	22µM	11µM	?	?	?
CCc1ccc(-n2nc(CO)c(C(=O)NCc3ccccn3)n2)cc1	i	i	i	nt	i	i
COC(=O)C1=C(C)N(Cc2ccccc2)C(=NCCc2c[nH]c3ccccc23)NC1c1cccc(F)c1 (configuration not stated)	nt	nt	nt	nt	i	?
Cc1ccc(NC(=O)/C(=C/c2cccc([N+](=O)[O-])c2)NC(=O)C2CCCCC2)c(C)c1	i	nt	?	i	?	?
CC(C)C[C@H]1COc2cc(Br)ccc2S(=O)(=O)N1Cc1ccc(F)cc1F	nt	nt	nt	nt	nt	i
CC(=O)c1sc(NCc2ccc(C)cc2)nc1C	i	i	i	i	10µM	?
COc1cccc(N2CCN(C(=O)c3ccc(CS(=O)c4cccc(Cl)c4)o3)CC2)c1 (configuration not stated)	i	i	i	nt	nt	i
O=c1c(S(=O)(=O)c2cccc(Cl)c2)cn(Cc2ccccc2)c2cc(N3CCCCC3)c(F)cc12	i	i	i	nt	nt	?
CCN(Cc1ccc(O)cc1)CC1CCCN(CCc2cccc(F)c2)C1 (configuration not stated)	nt	i	nt	8.9µM	nt	nt
Cc1ccc(OCC(=O)Nc2cccc(OCc3cc(=O)n4cccc(C)c4n3)c2)cc1C	i	i	i	nt	nt	i
CCCCN(CC)C(=O)CSc1nc2n[nH]c(C)c2c(=N)n1-c1cccc(OC)c1	?	i	?	nt	nt	?
Cc1nc(-c2ccc(NC(=O)c3ccco3)cc2)cs1	nt	11µM	nt	i	nt	nt
COc1ccccc1C=CC(=O)C=Cc1ccccc1OC	?	?	?	?	?	4.5µM
CCOC(=O)c1c(-c2ccc(-c3ccccc3)cc2)csc1NC(=O)CCN1CCOCC1	?	i	?	?	?	10µM
COc1cc(/C=C/C(=O)c2c(O)cc(C)oc2=O)cc(OC)c1O	i	14µM	i	i	i	i

Bioassay records deposited in PubChem BioAssay by National Center for Advancing Translational Sciences (NCATS).
